Assay outcomes: PubChem BioAssay, The Scripps Research Institute Molecular Screening Center
In the library only some 1.1% were active in any assay of this set; here they are far more common.
PKA-R1A act: activators of PKA-R1A complex; AID 504707; PKA-R1A dissociation, Cy5-IP20 fluorescence polarization; scaled: DMSO 0%, 113 µM cGMP 100%; activation, % at 11.4 µM; 340,000 compounds, 0.083% hits; P00514+P68181;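 active = percent activation above the mean of all tested compounds plus 3 SD, cut at about 19% in these data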;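 note: higher means more PKAc released from R1A so a rise in polarization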
PKA-R2B act: PKA-R2B complex activation. P22694+P31323. PKA-R2B holoenzyme dissociation, Cy5-IP20 fluorescence polarization; R2B truncated from residue 108, S112A mutant; 0% DMSO only, 100% 113 µM cGMP. activation, % at 11.4 µM. 340,000 compounds, 0.079% hits. AID 504700;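 active = activation above a cutoff set at the mean over all compounds plus 3 SD, cut at about 18% in these data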;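 note: higher means more holoenzyme dissociation and a rise in polarization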
Target sequence (P31323 whole entry, looked up, other chains not shown, the tested form may be a part): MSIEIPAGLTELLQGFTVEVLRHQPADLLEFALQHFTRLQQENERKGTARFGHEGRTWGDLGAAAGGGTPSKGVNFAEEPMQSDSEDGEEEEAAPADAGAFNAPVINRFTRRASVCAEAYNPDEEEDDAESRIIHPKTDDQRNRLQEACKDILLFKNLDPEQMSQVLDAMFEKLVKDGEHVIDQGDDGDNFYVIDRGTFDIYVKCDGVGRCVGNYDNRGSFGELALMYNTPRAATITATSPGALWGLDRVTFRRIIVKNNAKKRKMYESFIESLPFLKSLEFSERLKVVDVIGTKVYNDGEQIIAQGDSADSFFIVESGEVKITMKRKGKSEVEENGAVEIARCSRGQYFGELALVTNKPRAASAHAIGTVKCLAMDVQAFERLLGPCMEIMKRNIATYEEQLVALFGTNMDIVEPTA
bovine MsrA act: activators of bovine methionine sulfoxide reductase A; purified bovine MsrA, absorbance read-out; AID 602163; activation, % at 10.6 µM; 360,000 compounds, 0.3% hits; in the data active = activation above about 7.5%
MsrA inhibitor: inhibitors of bovine MsrA. inhibition, % at 15.5 µM. purified bovine MsrA, absorbance read-out. 360,000 compounds, 0.75% hits. AID 651718
MsrA inh confirm: bovine MsrA inhibition, confirmed; shares compounds with MsrA inhibitor; purified bovine MsrA, absorbance read-out; inhibition, % at 15.5 µM; 2,300 compounds, 41% hits; AID 651822;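 note: coupled to thioredoxin reductase with NADPH and selenocystamine and DMSO as substrate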
Of the large screens only hits and unclear results are named; the others gave an inactive call (follow-up assays come after a bar, where shown); ! = a repeat was not active. Cut-off read from the data, not from the text of the source, unless noted: active = inhibition above about 4.5%; inactive = the rest.

O=C(COC(=O)COc1ccc(Cl)cc1)Nc1ccc(F)c([N+](=O)[O-])c1	none
COc1ccc(/C=N/Nc2cc(C)nc(NS(=O)(=O)c3ccc(C)cc3)n2)cc1	none
O=c1[nH]ncc(N/N=C\c2cccnc2)c1Cl	none
O=C(CCCN1C(=O)c2cccc3cccc(c23)C1=O)N1CCN(c2ccccc2O)CC1	MsrA inhibitor 5.1 | MsrA inh confirm inactive
Fc1ccc(-n2nnc(-c3nccs3)n2)cc1	none
COC(=O)CNC(=O)c1ccc(=O)oc1	MsrA inhibitor 5.8 | MsrA inh confirm 5.3
CN(C)c1ccc(C=Nc2ccc(N(C)C)cc2)cc1	MsrA inhibitor 7.2 | MsrA inh confirm 4.8
O=C(N/N=C/c1ccnc2ccccc12)c1ccccc1O	MsrA inhibitor 5.6 | MsrA inh confirm inactive
COc1ccc(NC(=O)CSc2nc(C)c3c(c2C#N)CCCC3)cc1	none
NC(=O)c1ccsc1NC(=O)c1coc2ccccc2c1=O	MsrA inhibitor 4.7 | MsrA inh confirm inactive
CC1(C)CC(NCc2ccccc2)=CC(=S)N1	none (no result: PKA-R1A act, PKA-R2B act, MsrA inhibitor)
CC(=O)C1=C(C)N(Cc2ccc(Cl)cc2)C(=S)NC1c1cccc(Br)c1 (stereo unspecified)	none (no result: PKA-R1A act, PKA-R2B act, bovine MsrA act)
O=C(Nc1ccccc1)N1c2ccccc2SC1c1ccco1 (stereo unspecified)	none (no result: PKA-R1A act, PKA-R2B act, bovine MsrA act)
Cc1ccc(OCC(=O)N/N=C\c2ccc(-c3cccc(C(=O)O)c3)o2)c(C)c1	MsrA inhibitor 5.3 | MsrA inh confirm inactive
O=C(NCc1ccccc1)[C@@H]1CCCN1C(=O)[C@H]1CCCN1C(=O)c1c(F)cccc1F	none (no result: PKA-R1A act, PKA-R2B act, bovine MsrA act)
COc1cc(S(=O)(=O)Nc2ccc(C)cc2)ccc1N=Cc1c(C)c(C#N)c(=O)n(C)c1O	none (no result: PKA-R1A act, PKA-R2B act)
CCn1cc(/C=C(\NC(=O)c2ccc(OC)c(OC)c2)C(=O)NCCN2CCOCC2)c2ccccc21	none
N#C/C(=C(/O)c1ccco1)c1nc2ccccc2s1	MsrA inhibitor 4.8! | MsrA inh confirm 4.6
COc1cccc(C2NC(=S)N(Cc3ccccc3)C(C)=C2C(C)=O)c1 (stereo unspecified)	none (no result: PKA-R1A act, PKA-R2B act, bovine MsrA act)
O=C(COC(=O)C1CCN(/C=C/C(=O)C(F)(F)F)CC1)Nc1ccccc1	MsrA inhibitor 4.8 | MsrA inh confirm inactive
COC(=O)Cc1nnn2c1[C@H](C)[C@H](c1ccccc1Br)OC[C@@H]2c1ccccc1	none (no result: PKA-R1A act, PKA-R2B act, bovine MsrA act)
CC(=O)C1=C(O)C(=O)N(c2cc(C(C)(C)C)on2)C1c1ccc(Br)cc1 (stereo unspecified)	MsrA inhibitor 4.9 | MsrA inh confirm inactive
O=C(Nc1sc2c(c1C(=O)O)CCCCC2)c1ccco1	MsrA inhibitor 6.0 | MsrA inh confirm inactive
CC12CCC(C/C1=N\N=C1\NC(=O)/C(=C\c3ccc(Cl)cc3)S1)C2(C)C (stereo unspecified)	none
Cc1cc(=O)[nH]c(N/N=C/c2cccc([N+](=O)[O-])c2)n1	none (no result: PKA-R1A act, PKA-R2B act, bovine MsrA act)
O=C(NCc1ccccc1)c1ccc(=O)oc1	MsrA inhibitor 7.5 | MsrA inh confirm 6.2
COc1cc2c(cc1OC)/C(=C/C(C)=O)OC2	MsrA inhibitor 6.9 (no result: PKA-R1A act, PKA-R2B act, bovine MsrA act) | MsrA inh confirm inactive
N#C/C(=C/Nc1ccccc1C(=O)O)C(N)=O	MsrA inhibitor 5.8 | MsrA inh confirm 6.8
CC(C)CNc1ncnc2c1ncn2[C@H]1CN(Cc2ccc3c(c2)OCO3)C[C@@H](CO)O1	none (no result: PKA-R1A act, PKA-R2B act)
O=C(NC(=S)NCCN1CCOCC1)c1ccccc1Cl	none
COc1ccc(C(=O)CC2(O)C(=O)N(CN3CCOCC3)c3ccc(Br)cc32)cc1 (stereo unspecified)	none (no result: PKA-R1A act, PKA-R2B act, bovine MsrA act)
Cc1nn(-c2ccccc2)c(N2CCCC2)c1/C=N/NC(=O)c1ccccc1O	none
COC(=O)C1CC(Cl)CN1c1ncc(C(F)(F)F)cc1Cl (stereo unspecified)	MsrA inhibitor 5.1 | MsrA inh confirm inactive
COc1cc(C=O)ccc1O	MsrA inhibitor 6.2 (no result: PKA-R1A act, PKA-R2B act) | MsrA inh confirm inactive
COc1cc(/C=N/Nc2ccc(C(=O)O)cc2)cc(OC)c1OC	none
Cc1ccc(-c2nc3ncccc3o2)cc1N	none
O=C(NC1CC1)c1nc(Cn2cc([N+](=O)[O-])cn2)no1	none
CCCc1nn2c(N)c(/C=C3\C=Nc4ccccc43)c(=O)nc2s1	none
COc1cc(/C=N/N=C2/NC(=O)C(c3ccccc3)S2)ccc1O (stereo unspecified)	MsrA inhibitor 4.9 | MsrA inh confirm inactive
Cc1ccc(N=Cc2ccc(N(C)C)cc2)cc1	MsrA inhibitor 6.5 | MsrA inh confirm inactive
COc1cc(/C=N/NC(=O)c2cc(-c3ccc4c(c3)OCO4)n[nH]2)ccc1O	MsrA inhibitor 5.5 | MsrA inh confirm inactive
O=Cc1ccc2oc3nc4n(c(=O)c3c(=O)c2c1)CCCS4	MsrA inhibitor 6.6 | MsrA inh confirm inactive
Cc1cc(NC(=O)Cc2cn(Cc3ccccc3)c3ccccc23)ccc1Oc1cccnc1	none (no result: PKA-R1A act, PKA-R2B act, bovine MsrA act)
N#CC(C(=O)c1ccco1)c1ccccn1 (stereo unspecified)	MsrA inhibitor 5.9 | MsrA inh confirm inactive
CN(C)c1ccc(/C=N/Nc2ccc(-n3ccnc3)nn2)cc1	MsrA inhibitor 6.0 | MsrA inh confirm inactive
Cc1[nH]c(C(=O)N/N=C/c2ccc(N(C)C)cc2)c(C)c1C(=O)N/N=C/c1ccc(N(C)C)cc1	MsrA inhibitor 7.5 | MsrA inh confirm 5.2
Nc1nc2nccc(-c3ccc(Cl)cc3)n2n1	MsrA inhibitor 5.2 | MsrA inh confirm inactive
COc1ccc(C)cc1NC(=O)C(Sc1nnc(Nc2cc(C)ccc2OC)s1)c1ccccc1 (stereo unspecified)	MsrA inhibitor 5.2 | MsrA inh confirm inactive
CC(=O)Nc1cccc(NC(=O)Nc2cccc3ccccc23)c1	none
Cc1[nH]c(=O)[nH]c(=O)c1N(C)C	none
COc1ccc2oc(=O)c(C(=O)NCc3ccc4c(c3)OCO4)cc2c1	none
CC1(C)CC(N2CCN(CCO)CC2)=CC(=S)N1	MsrA inhibitor 5.8 | MsrA inh confirm 6.1
O=C1NC(=S)N/C1=C/c1cccn1-c1ccc([N+](=O)[O-])cc1	MsrA inhibitor 5.1 | MsrA inh confirm inactive
CCn1cc(/C=C(\NC(=O)c2ccccc2F)C(=O)NCCN2CCOCC2)c2ccccc21	MsrA inhibitor 5.3 | MsrA inh confirm inactive
COc1ccc(/C=N/NC(=S)SC)cc1OC	MsrA inhibitor 6.2 | MsrA inh confirm inactive
COC(=O)[C@]12C[C@H](CC(=O)NCc3ccc(C)o3)C(=O)N(CCC3=CCCCC3)C1=C[C@H](COCc1ccccc1)O[C@@H]2C	none (no result: PKA-R1A act, PKA-R2B act, bovine MsrA act)
O=C(NN1C(=O)c2ccccc2NC1c1ccco1)c1ccc([N+](=O)[O-])cc1 (stereo unspecified)	none
COC(=O)C1=C(C)N(Cc2ccccc2C(F)(F)F)C(=NCc2cc(OC)c(OC)c(OC)c2)NC1c1cccc(C(F)(F)F)c1 (stereo unspecified)	none (no result: PKA-R1A act, PKA-R2B act, bovine MsrA act)
COc1ccc(/C=N/N=C2\SCC(=O)N2c2c(C)n(C)n(-c3ccccc3)c2=O)cc1OC	MsrA inhibitor 5.7 | MsrA inh confirm inactive
